Bioassay records from PubChem BioAssay.
Shown are actives, neighbours in structure and some others; about 15% of the full set was active somewhere.
Pf growth 48h: P. falciparum growth inhibition at 48 hours (one generation) | P. falciparum luciferase growth in erythrocytes, 48 h | Potency, µM (titrated, usually from 28.7 µM), most hits filed as inhibitors | 310,000 compounds, 5.9% hits
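A one-generation exposure of luciferase-tagged malaria parasites in RPMI 1640/Albumax erythrocyte culture, 37 C and 5% CO2. Inhibition is inferred from decreased luminescence after adding detection reagent.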
Sm TGR block: S. mansoni TGR enzyme inhibition; Q962Y6; purified TGR, DTNB reduction, TNB absorbance 405 nm; Potency, µM (top dose mostly 114 µM), most hits filed as inhibitors; 360,000 compounds, 3% hits; further: nearly all actives have a fitted effect of over 60% in size
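Kinetic colorimetric format: TGR-catalysed, NADPH-driven DTNB reduction monitored via TNB absorbance. Enzyme dispensed at 20 nM; compound exposure 15 min at room temperature before reaction start.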
HCV inhibitor: inhibitors of hepatitis C virus infection | Potency, µM (titrated, usually from 41.8 µM), usual class: inhibitors | Huh7.5.1 HCVcc-Cre infection, luciferase reporter, 44 h | 340,000 compounds, 3.4% hits | AID 651820
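Luciferase read-out (15 sec integration) after a 15 min room-temperature substrate step quantifies HCVcc-Cre infection. Cells, 1,000 per well, had compound added 4 h post-plating, then virus at ~0.5 moi, and were cultured 44 h.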
Pf growth 96h: P. falciparum growth inhibition at 96 hours; P. falciparum luciferase reporter growth, 96 h; 320,000 compounds, 6.9% hits; Potency, µM (doses to about 28.7 µM), usual class: inhibitors
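Infected RBCs, 2% Hct / 0.05% parasitemia final; luciferase-reporter P. falciparum; cpd 96 h, 37 C, 5% CO2; luciferase detection reagent; luminescence.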
HCMV antiviral: human cytomegalovirus inhibition; AID 1259415; activity change, negative = inhibition, % at 57.5 µM; HFF cells, HCMV-luciferase reporter, 72 h; stronger effect = lower value; 410,000 compounds, 4.5% hits; in the data active means activity change below about -60%; inconclusive means no clear call, values can overlap the other calls; inactive means above about -39%
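HFF cells seeded 16 h at 37C, treated with compounds, infected with luciferase-reporter HCMV at MOI 1 PFU/cell; luciferase read at 72 h post infection, normalized to buffer-only and Salinomycin controls.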
SARS PLP yeast: SARS-CoV PLP inhibition in yeast; S. cerevisiae expressing SARS-CoV PLpro, growth rescue; Potency, µM (highest dose often 32.9 µM), hits mostly activators; 330,000 compounds, 0.19% hits; calls by dose curve; further: nearly all actives have a fitted effect of over 55% in size
A number is an active result. Unless noted, the call rests on the fitted dose curve; in most records, active means well fitted curve in the direction sought with a large enough effect; inconclusive means small, poorly fitted or top-dose-only effect, or another doubt; inactive means no such curve, though single readings can be large; an effect the other way counts as inactive or inconclusive.

For Cc1ccc(C2=NN(C(=O)CSc3nc4ncc(Cl)cc4[nH]3)C(c3ccco3)C2)cc1 (configuration not stated) the results were Pf growth 48h inactive, Sm TGR block 14µM, HCV inhibitor inactive, Pf growth 96h 12µM, HCMV antiviral inactive and SARS PLP yeast inactive.
Screening Cn1c(-c2ccccc2)c[n+]2c1-c1ccccc1C2 returned Pf growth 48h 0.59µM, Sm TGR block inactive, HCV inhibitor 11µM, Pf growth 96h inconclusive, HCMV antiviral inconclusive and SARS PLP yeast inactive.
`COc1ccc(-c2nnc3ccc(SCC(=O)Nc4nc5ccc(C)cc5s4)nn23)cc1OC` gave Pf growth 48h 13µM, Sm TGR block inactive, HCV inhibitor inactive, Pf growth 96h inconclusive, HCMV antiviral inactive and SARS PLP yeast inactive.
Cc1noc(C)c1COc1cccc(C(=O)Nc2ccc3c(c2)OCO3)c1 was read as Pf growth 48h inactive, Sm TGR block inactive, HCV inhibitor inactive, Pf growth 96h inactive, HCMV antiviral inactive and SARS PLP yeast inactive.
Screening CC(Oc1ccc(-c2ccccc2)c(F)c1)c1ccn(S(=O)(=O)c2ccc(F)cc2)n1 (configuration not stated) returned Pf growth 48h inconclusive, Sm TGR block inactive, HCV inhibitor inconclusive, Pf growth 96h inconclusive, HCMV antiviral inactive and SARS PLP yeast inactive.
`O=C1NC(=O)C(=Cc2cccc(OCCOc3ccccc3)c2)C(=O)N1` gave Pf growth 48h inactive, Sm TGR block 11µM, HCV inhibitor inactive, Pf growth 96h inactive, HCMV antiviral inactive and SARS PLP yeast inactive.
For O=C(NCc1cc(C(F)(F)F)cc(C(F)(F)F)c1)c1cc(-c2cc(F)ccc2OCC2CCCO2)n[nH]1 (configuration not stated) the results were HCMV antiviral inactive.
Screening CCOCCCNC(=O)/C(C#N)=C/c1ccc(C)o1 returned Pf growth 48h inactive, Sm TGR block 39.8µM, HCV inhibitor inactive, Pf growth 96h inactive, HCMV antiviral inactive and SARS PLP yeast inactive.
`COc1ccc(/C=C/c2nc(C#N)c(N3CCC(C(N)=O)CC3)o2)cc1OC` gave Sm TGR block inactive and HCMV antiviral inactive.
Screening CC(=O)C[C@H](O)CC(=O)[C@H]1OC(=O)CCCCCCCc2ccccc21 returned Pf growth 48h inactive, Sm TGR block inactive, HCV inhibitor inconclusive, Pf growth 96h inconclusive, HCMV antiviral inactive and SARS PLP yeast inactive.
CCN(CC)S(=O)(=O)c1ccc(NC2=NS(=O)(=O)c3ccccc32)cc1 was read as Sm TGR block inactive, HCV inhibitor inactive, Pf growth 96h inactive, HCMV antiviral inactive and SARS PLP yeast inactive.
COCCNC(=O)C1(C)CCCN(C(=O)c2c(F)ccc(C)c2F)C1 (configuration not stated) was read as HCMV antiviral -64.
`Cc1oc2ccc(O)c(CN3CCN(C)CC3)c2c1C(=O)Nc1ccccc1` gave Sm TGR block inactive and HCMV antiviral inactive.
`CC(=O)c1ccc(N2CCN(C(=O)c3ccc(-c4ccccc4)cc3)CC2)cc1` gave Pf growth 48h inactive, Sm TGR block inactive, HCV inhibitor inactive, Pf growth 96h inconclusive, HCMV antiviral -66 and SARS PLP yeast inactive.
O=C(c1ccco1)N1CCN(c2ccc(N3CCCCC3)nn2)CC1 was read as Pf growth 48h inactive, Sm TGR block inactive, HCV inhibitor inactive, Pf growth 96h inconclusive, HCMV antiviral inactive and SARS PLP yeast inactive.
Screening Cc1cccc(OCC(=O)Nc2ccc(N3CCCC3)cc2)c1C returned Pf growth 48h 10.4µM, Sm TGR block 31.6µM, HCV inhibitor inconclusive, Pf growth 96h inactive, HCMV antiviral inactive and SARS PLP yeast inactive.
